The source made the active and inactive calls. Rule for the calls: active = hit-call score of the fitted dose curve at least 0.9, where 1 is the maximum; inactive = score below 0.9.

The nature of this assay: ATG_PXRE_CIS: Attagene CIS-FACTORIAL HepG2 Assay for human Pregnane X Receptor Element (PXRE) (AID 2282957). To be noted: HepG2 Attagene CIS-FACTORIAL PXRE reporter, mRNA; actives raise or lower the signal. As for the experimental part: ATG_CIS is a cell-based, multiplexed-readout assay that uses HepG2, a human liver cell line, with measurements taken at 24 hours after chemical dosing in a 24-well plate.ATG_PXRE_CIS is one of 52 assay component(s) measured or calculated from the ATG_CIS assay. It is designed to make measurements of mRNA induction, a form of inducible reporter, as detected with fluorescence intensity signals by Reverse transcription polymerase chain reaction (RT-PCR) and Capillary electrophoresis technology.Data from the assay component ATG_PXRE_CIS was analyzed into 1 assay endpoint. This assay endpoint, ATG_PXRE_CIS, was analyzed with bidirectional fitting relative to DMSO as the negative control and baseline of activity. Using a type of inducible reporter, measures of mRNA for gain or loss-of-signal activity can be used to understand the reporter gene at the transcription factor-level as they relate to the gene NR1I2. Furthermore, this assay endpoint can be referred to as a primary readout, because this assay has produced multiple assay endpoints where this one serves a reporter gene function. To generalize the intended target to other relatable targets, this assay endpoint is annotated to the nuclear receptor intended target family, where the subfamily is non-steroidal.
Human liver HepG2 cells are transiently transfected with multiple reporter transcription units (MRTUs) in 6-well plates using FuGene 6 reagent (Roche; 3 ml FuGene/1 mg DNA). The MRTU constructs are regulated by a cis-regulating element (promoter). […] A major difference between the CIS and TRANS system is that in CIS activities of endogenous TFs are measured, whereas the TRANS assay evaluates changes in activities of exogenous, chimeric NR-Gal4 proteins. […] At the end of 24 hour incubation, total RNA was isolated using TriZol reagent (Invitrogen). The isolated RNA is then reverse-transcribed using oligo(dT) primer and Mo-MLV reverse transcriptase (Invitrogen) with DNAse I (Ambion) treatment for 30 min. The one-tenth of the produced cDNA was amplified by PCR using Taq DNA polymerase (Invitrogen) and two reporter sequence-specific primers. The PCR products were fluorescently labeled by primer extension with 6-arboxyfluorescein (6-FAM) 5'-labeled reporter sequence-specific primer (2 min at 95 C, 20 s at 68 C and 10 min at 72 C) and these products were digested with 5U of HpaI (New England Biolabs) for 2h at 37 C. The fragments were purified using Qiaquick PCR columns (Qiagen), analyzed on an ABI 3130xL genetic analyzer (Applied Biosystems) with peak positions identified by using a set of X-rhodamine (ROX)-labeled MapMarker1000 molecular weight standards (BioVentures). The raw capillary electrophoresis data was processed using Attagraph software (Attagene).
For `NC(N)=O`, the call was inactive.

As to `Cc1ccc(S(=O)(=O)NC(=O)NN2CCCCCC2)cc1`, the call was inactive.

One may read the AC50 as the concentration giving half of the maximal activity seen. As for `CC(C)CCCCCCOC(=O)C1CCCCC1C(=O)OCCCCCCC(C)C` (stereo not given), the half-maximal activity concentration (AC50) is 1.17 µM (active).

Regarding `O=C(O)CO`, the call was inactive.

As to `NC(=O)N(O)[C@@H]1COc2cc(OCc3ccccc3)ccc21`, the compound was classed as inactive.

Turning to `CNC(C)=O`, the AC50 was 26.1 µM (active).

Turning to `CCn1nc(C)c2c1C(=O)NCC(c1ccc(O)cc1)=N2`, the compound was called inactive.

Take `CC1(C)C(=O)N(Cl)C(=O)N1Cl`: the compound was called inactive.

In the case of `FC(F)(F)C(F)(F)C(F)(F)C(F)(F)C(F)(F)C(F)(F)I`, the result was inactive.

On to `O=C(O)c1ccc2c(c1)nc(C(=O)NC1CCN(C3CC3)CC1)n2Cc1cc(-c2ccc(Cl)s2)on1`, for which the result was inactive.

On to `CC[C@H](C)C(=O)O[C@H]1C[C@H](O)C=C2C=C[C@H](C)[C@H](CC[C@@H](O)C[C@@H](O)CC(=O)O)[C@H]21`, for which the AC50 is 48.1 µM (active).

In the case of `CCCCCCCC1CCC(=O)O1` (stereo not given), the outcome was inactive.

For `Cn1cc[nH]c1=S`, the result was inactive.

With `CC(=O)c1ccccc1`, the compound was classed as inactive.

Regarding `O=S(=O)(O)c1ccc(N=Nc2c(O)ccc3cc(S(=O)(=O)O)ccc23)cc1`, the compound was classed as inactive.

In the case of `C[C@@H](Oc1ccc(CNC(=O)c2cccnc2Oc2ccc3c(c2)OCO3)c(F)c1)C(=O)O`, the call was inactive.

In the case of `OC[C@H]1O[C@@](CO)(O[C@H]2O[C@H](CO)[C@@H](O)[C@H](O)[C@H]2O)[C@@H](O)[C@@H]1O`, the result was inactive.

As for `CCOC(N)=O`, the call was inactive.

Regarding `O=C(O)c1cccc(C(=O)O)c1`, the call was inactive.

With `FC(F)=C(F)C(F)(F)C(F)(F)C(F)(F)C(F)(F)C(F)(F)C(F)(F)F`, the compound was classed as inactive.

Regarding `OC[C@H]1O[C@@H]2O[C@H]3[C@H](O)[C@@H](O)[C@@H](O[C@H]4[C@H](O)[C@@H](O)[C@@H](O[C@H]5[C@H](O)[C@@H](O)[C@@H](O[C@H]6[C@H](O)[C@@H](O)[C@@H](O[C@H]7[C@H](O)[C@@H](O)[C@@H](O[C@H]1[C@H](O)[C@H]2O)O[C@@H]7CO)O[C@@H]6CO)O[C@@H]5CO)O[C@@H]4CO)O[C@@H]3CO`, the AC50 is 18.4 µM (active).

Regarding `CCCCCCCC/C=C\CCCCCCCC(=O)OC[C@@H](O)[C@H]1OC[C@H](O)[C@H]1O`, the AC50 is 71.7 µM (active).

For `OCc1ccccc1`, the outcome was inactive.

`CC(C)CC(C)O` (stereo not given): the compound was called inactive.

In the case of `Cc1ncc([C@@H](CCCCCCc2ccc3c(n2)NCCC3)CC(=O)O)cn1`, the AC50 is 27.6 µM (active).

With `CCCc1ccccc1`, the compound was called inactive.

With `CCN(CC)C(=S)SSC(=S)N(CC)CC`, the AC50 was 161 µM (active).

Turning to `FC(F)(F)COC(OCC(F)(F)F)OCC(F)(F)F`, the result was inactive.

In the case of `O=S1(=O)CCCO1`, the compound was called inactive.

`CC(C)C(=O)Nc1ccc([N+](=O)[O-])c(C(F)(F)F)c1`: the AC50 is 2.87 µM (active).

On to `c1ccc2cc3ccccc3cc2c1`, for which the compound was classed as inactive.

In the case of `c1ccc2c(c1)-c1cccc3c1c-2cc1ccccc13`, the call was inactive.

As for `CCOc1ccc2[nH]cc(C(=O)NCc3ccccc3)c(=O)c2n1`, the AC50 is 26.7 µM (active).

For `OCC(CO)(CO)CO`, the compound was classed as inactive.

As to `C[C@]12C=CC(=O)C=C1CC[C@H]1[C@@H]3C[C@@H](O)[C@](O)(C(=O)CO)[C@@]3(C)C[C@H](O)[C@@]12F`, the call was inactive.

Regarding `CC(C)c1nnc2ccc(-c3ocnc3-c3cc(F)ccc3F)cn12`, the AC50 was 26.5 µM (active).

`Nc1ccn([C@@H]2O[C@H](CO)[C@@H](O)[C@@H]2O)c(=O)n1`: the compound was classed as inactive.

Consider `COS(C)(=O)=O`, for which the outcome was inactive.

For the compound `OC(O)(C(F)C(O)(O)C(F)(F)F)C(F)(F)F`, the call was inactive.

For `CCc1ccc(O)c(C(C)(C)C)c1`, the concentration at half-maximal activity (AC50) is 15.9 µM (active).

These data come from PubChem BioAssay (EPA / NIEHS).
